# Source: article PMC7862700, “An all-to-all approach to the identification of sequence-specific readers for epigenetic DNA modifications on cytosine”
# Tests used:
# Assay in all cases: DAPPL (digital affinity profiling via proximity ligation, sequencing); 10 mM Tris-HCl pH 7.5, 50 mM NaCl, 1 mM DTT, 4% glycerol, room temperature, 30 min; GST-TFs on glutathione beads, 16-mer random dsDNA library, 0.1% formaldehyde crosslink after washing; high values mean tight binding
# FEV = target: T1, FEV (Homo sapiens, UniProt Q99581 1-238); details: protein: recombinant; tags: N-terminal GST; dsDNA, one strand shown
# T1 sequence: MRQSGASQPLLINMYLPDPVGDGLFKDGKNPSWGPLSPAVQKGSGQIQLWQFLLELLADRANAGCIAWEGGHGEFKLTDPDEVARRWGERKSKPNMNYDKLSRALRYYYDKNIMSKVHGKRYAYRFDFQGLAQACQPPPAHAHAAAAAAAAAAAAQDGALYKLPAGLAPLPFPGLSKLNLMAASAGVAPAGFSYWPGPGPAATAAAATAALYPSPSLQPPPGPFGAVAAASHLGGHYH
# How it was run: (§1)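 Pools of DNA-barcoded human transcription factors, expressed in yeast as GST fusions on glutathione beads and combined with a tag-only sample, were incubated with 200 nmole of a 16-mer random double-stranded DNA library. Incubation took 30 min at room temperature in Tris/NaCl/DTT/glycerol buffer and was followed by washing, 0.1% formaldehyde crosslinking, proximity ligation (BsaI/T4 ligase, 1 h, 37 °C), PCR amplification and sequencing on an Illumina NextSeq500. Binding signal is the ratio of a hexamer's read frequency for a factor to its frequency for the tag-only sample.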
# ETV5 = ETV5 (Homo sapiens, UniProt P41161 1-510); details: protein: recombinant; tags: N-terminal GST; dsDNA, one strand shown
# Sequence of ETV5 (P41161 whole entry): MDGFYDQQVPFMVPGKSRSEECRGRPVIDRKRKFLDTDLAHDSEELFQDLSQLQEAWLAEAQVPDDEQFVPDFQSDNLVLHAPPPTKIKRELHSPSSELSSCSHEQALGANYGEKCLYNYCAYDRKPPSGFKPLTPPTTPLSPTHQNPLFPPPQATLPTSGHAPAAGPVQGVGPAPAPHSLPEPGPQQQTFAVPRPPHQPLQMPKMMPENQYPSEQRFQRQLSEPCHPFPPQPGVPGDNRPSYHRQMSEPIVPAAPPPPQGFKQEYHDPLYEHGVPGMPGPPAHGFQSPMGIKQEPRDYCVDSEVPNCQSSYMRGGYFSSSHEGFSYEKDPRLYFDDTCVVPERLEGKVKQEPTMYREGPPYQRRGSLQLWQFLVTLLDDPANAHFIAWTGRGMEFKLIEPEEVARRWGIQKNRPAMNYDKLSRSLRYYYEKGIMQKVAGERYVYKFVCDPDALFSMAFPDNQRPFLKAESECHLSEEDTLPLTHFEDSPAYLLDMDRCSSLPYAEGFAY
# How it was run: as §1
# HSF1 = HSF1 (Homo sapiens, UniProt Q00613 1-529); details: protein: recombinant; tags: N-terminal GST; chain copies: 3; dsDNA, one strand shown
# Sequence of HSF1 (Q00613 whole entry): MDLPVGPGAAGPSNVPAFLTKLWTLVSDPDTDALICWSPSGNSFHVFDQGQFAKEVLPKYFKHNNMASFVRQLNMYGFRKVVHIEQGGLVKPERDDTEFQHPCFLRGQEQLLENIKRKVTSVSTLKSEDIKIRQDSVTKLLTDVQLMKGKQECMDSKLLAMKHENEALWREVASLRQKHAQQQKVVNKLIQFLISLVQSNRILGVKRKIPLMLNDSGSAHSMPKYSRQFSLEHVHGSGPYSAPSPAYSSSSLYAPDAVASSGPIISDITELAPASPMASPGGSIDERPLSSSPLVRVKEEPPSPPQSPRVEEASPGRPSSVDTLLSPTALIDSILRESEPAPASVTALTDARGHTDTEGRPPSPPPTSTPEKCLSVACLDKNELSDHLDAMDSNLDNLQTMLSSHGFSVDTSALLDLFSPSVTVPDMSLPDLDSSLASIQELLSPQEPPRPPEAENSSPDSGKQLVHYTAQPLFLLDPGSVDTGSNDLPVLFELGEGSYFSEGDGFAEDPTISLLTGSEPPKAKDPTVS
# How it was run: as §1
# SPIC = target: T2, SPIC (Homo sapiens, UniProt Q8N5J4 1-248); details: protein: recombinant; tags: N-terminal GST; dsDNA, one strand shown
# T2 sequence: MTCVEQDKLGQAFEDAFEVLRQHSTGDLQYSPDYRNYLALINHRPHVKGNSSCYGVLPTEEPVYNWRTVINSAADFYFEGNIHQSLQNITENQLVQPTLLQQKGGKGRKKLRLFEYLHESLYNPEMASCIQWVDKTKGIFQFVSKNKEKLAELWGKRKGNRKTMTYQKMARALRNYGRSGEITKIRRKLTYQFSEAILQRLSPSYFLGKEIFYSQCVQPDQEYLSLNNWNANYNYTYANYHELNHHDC
# How it was run: as §1
# ELF4 = ELF4 (Homo sapiens, UniProt Q99607 1-663); details: protein: recombinant; tags: N-terminal GST; dsDNA, one strand shown
# Sequence of ELF4 (Q99607 whole entry): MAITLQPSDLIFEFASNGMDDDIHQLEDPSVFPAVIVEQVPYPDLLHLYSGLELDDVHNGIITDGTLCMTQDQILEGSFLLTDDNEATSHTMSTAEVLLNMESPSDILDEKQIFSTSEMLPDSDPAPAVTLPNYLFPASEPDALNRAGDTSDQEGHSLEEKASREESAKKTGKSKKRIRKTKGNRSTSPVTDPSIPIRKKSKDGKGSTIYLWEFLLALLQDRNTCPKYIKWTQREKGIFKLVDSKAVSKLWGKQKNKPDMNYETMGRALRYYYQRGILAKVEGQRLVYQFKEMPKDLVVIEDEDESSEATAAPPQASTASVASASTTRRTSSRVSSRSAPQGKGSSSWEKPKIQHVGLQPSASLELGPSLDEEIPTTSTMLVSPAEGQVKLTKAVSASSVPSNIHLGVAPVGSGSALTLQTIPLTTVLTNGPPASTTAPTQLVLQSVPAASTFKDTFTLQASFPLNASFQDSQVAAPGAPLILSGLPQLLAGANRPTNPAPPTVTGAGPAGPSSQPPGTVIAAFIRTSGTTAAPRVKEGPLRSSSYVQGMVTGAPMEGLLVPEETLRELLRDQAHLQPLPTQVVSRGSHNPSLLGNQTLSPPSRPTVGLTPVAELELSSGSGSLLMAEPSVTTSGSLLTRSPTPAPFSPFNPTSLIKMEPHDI
# How it was run: as §1
# ELK4 = target: T3, ELK4 (Homo sapiens, UniProt P28324-2 1-405); details: protein: recombinant; tags: N-terminal GST; dsDNA, one strand shown
# T3 sequence: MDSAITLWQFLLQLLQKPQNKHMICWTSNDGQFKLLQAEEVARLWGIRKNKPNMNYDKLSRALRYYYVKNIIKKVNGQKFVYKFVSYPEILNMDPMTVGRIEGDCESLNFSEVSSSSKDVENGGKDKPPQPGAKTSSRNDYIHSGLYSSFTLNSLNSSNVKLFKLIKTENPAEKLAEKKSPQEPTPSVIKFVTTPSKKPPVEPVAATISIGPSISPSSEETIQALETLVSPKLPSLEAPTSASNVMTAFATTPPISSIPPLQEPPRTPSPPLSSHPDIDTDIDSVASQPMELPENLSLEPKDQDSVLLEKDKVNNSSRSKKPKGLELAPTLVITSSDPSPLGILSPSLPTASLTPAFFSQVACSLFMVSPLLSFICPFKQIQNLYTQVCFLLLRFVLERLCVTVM
# How it was run: as §1
# ETV2 = target: T4, ETV2 (Homo sapiens, UniProt O00321 1-342); details: protein: recombinant; tags: N-terminal GST; dsDNA, one strand shown
# T4 sequence: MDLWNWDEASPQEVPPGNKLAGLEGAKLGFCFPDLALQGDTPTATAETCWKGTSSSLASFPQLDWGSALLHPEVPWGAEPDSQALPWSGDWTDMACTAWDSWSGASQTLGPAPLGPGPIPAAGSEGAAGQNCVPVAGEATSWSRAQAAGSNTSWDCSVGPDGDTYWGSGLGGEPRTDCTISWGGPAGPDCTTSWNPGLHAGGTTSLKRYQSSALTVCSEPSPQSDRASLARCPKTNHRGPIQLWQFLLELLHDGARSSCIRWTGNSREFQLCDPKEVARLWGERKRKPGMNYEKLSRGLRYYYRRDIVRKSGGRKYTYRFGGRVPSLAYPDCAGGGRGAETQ
# How it was run: as §1
# ELF3 = target: T5, ELF3 (Homo sapiens, UniProt P78545 1-371); details: protein: recombinant; tags: N-terminal GST; dsDNA, one strand shown
# T5 sequence: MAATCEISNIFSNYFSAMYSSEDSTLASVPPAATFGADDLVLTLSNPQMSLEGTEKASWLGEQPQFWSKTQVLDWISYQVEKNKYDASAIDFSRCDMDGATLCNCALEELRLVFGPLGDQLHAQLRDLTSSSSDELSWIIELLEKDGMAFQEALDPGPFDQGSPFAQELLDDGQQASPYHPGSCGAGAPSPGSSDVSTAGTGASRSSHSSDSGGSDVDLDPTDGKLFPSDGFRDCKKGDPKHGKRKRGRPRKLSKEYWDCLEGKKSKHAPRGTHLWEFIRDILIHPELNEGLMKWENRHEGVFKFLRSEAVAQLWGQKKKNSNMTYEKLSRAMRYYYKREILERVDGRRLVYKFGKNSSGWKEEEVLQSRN
# How it was run: as §1
# CRX = CRX (Homo sapiens, UniProt O43186 1-299); details: protein: recombinant; tags: N-terminal GST; dsDNA, one strand shown
# Sequence of CRX (O43186 whole entry): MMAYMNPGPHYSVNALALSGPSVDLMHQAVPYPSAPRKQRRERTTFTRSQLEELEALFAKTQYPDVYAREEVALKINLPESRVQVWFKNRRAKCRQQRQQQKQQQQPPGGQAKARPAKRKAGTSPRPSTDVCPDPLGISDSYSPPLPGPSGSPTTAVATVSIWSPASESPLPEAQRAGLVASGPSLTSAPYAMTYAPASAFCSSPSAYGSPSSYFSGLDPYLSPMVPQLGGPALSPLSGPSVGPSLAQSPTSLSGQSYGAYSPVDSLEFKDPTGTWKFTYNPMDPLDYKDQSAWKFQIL
# How it was run: as §1
# ETV1 = ETV1 (Homo sapiens, UniProt P50549 1-477); details: protein: recombinant; tags: N-terminal GST; dsDNA, one strand shown
# Sequence of ETV1 (P50549 whole entry): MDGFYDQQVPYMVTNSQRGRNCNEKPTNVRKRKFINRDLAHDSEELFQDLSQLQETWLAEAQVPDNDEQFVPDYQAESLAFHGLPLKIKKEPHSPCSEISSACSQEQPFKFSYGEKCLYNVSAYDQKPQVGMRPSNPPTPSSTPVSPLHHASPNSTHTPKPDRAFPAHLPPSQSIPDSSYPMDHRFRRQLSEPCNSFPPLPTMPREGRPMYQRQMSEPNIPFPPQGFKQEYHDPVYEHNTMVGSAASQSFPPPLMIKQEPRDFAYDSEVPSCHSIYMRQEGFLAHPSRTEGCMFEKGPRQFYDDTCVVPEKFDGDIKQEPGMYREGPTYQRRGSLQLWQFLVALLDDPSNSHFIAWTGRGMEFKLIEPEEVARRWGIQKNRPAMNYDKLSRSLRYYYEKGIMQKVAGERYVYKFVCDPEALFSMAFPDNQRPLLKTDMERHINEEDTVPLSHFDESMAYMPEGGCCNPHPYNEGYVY
# How it was run: as §1
# ERF = target: T6, ERF (Homo sapiens, UniProt P50548 1-548); details: protein: recombinant; tags: N-terminal GST; dsDNA, one strand shown
# T6 sequence: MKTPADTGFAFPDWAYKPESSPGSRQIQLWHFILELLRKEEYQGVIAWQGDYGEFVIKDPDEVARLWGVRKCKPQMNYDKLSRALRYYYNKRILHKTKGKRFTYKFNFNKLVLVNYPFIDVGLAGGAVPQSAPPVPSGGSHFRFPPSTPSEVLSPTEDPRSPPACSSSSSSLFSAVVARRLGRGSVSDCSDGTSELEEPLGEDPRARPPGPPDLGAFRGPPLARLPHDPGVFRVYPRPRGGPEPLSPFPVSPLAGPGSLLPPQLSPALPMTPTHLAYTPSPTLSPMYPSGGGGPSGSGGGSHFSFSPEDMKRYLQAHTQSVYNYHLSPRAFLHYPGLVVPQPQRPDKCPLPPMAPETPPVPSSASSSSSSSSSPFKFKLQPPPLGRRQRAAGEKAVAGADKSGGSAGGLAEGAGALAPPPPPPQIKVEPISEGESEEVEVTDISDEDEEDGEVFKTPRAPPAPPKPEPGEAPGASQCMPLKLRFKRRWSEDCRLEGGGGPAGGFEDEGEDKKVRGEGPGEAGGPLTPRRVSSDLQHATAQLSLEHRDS
# How it was run: as §1
# ETV3L = target: T7, ETV3L (Homo sapiens, UniProt Q6ZN32 1-361); details: protein: recombinant; tags: N-terminal GST; dsDNA, one strand shown
# T7 sequence: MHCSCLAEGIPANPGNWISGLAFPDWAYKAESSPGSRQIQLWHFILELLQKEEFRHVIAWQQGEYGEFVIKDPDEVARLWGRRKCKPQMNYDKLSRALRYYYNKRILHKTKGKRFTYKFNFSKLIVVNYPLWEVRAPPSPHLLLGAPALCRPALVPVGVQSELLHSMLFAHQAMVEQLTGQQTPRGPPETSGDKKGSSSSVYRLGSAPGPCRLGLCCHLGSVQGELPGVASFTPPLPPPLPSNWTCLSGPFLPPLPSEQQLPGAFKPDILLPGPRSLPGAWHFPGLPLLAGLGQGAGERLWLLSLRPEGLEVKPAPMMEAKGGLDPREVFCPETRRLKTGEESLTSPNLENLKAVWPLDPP
# How it was run: as §1
# ETS2 = target: T8, ETS2 (Homo sapiens, UniProt P15036 1-469); details: protein: recombinant; tags: N-terminal GST; dsDNA, one strand shown
# T8 sequence: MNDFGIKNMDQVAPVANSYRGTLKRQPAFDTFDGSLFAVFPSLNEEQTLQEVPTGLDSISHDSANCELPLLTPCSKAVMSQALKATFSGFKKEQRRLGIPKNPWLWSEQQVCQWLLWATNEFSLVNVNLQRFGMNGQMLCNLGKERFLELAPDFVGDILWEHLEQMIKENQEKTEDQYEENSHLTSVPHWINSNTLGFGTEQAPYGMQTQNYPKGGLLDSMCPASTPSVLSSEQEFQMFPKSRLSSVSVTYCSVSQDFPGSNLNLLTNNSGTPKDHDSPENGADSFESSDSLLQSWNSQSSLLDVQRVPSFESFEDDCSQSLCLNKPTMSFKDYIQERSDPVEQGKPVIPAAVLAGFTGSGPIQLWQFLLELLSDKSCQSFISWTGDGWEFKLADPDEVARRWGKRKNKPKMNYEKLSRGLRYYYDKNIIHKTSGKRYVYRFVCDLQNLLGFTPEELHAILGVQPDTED
# How it was run: as §1
# SPDEF = target: T9, SPDEF (Homo sapiens, UniProt O95238 1-335); details: protein: recombinant; tags: N-terminal GST; dsDNA, one strand shown
# T9 sequence: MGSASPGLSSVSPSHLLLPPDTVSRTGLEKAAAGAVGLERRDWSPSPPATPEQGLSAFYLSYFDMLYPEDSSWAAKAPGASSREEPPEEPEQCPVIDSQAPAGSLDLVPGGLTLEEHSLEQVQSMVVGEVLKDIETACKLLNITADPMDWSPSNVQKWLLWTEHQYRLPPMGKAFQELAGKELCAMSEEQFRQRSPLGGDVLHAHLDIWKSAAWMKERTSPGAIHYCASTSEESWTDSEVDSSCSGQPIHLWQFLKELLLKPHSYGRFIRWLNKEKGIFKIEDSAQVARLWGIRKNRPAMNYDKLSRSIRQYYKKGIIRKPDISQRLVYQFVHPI
# How it was run: as §1
# ETV7 = target: T10, ETV7 (Homo sapiens, UniProt Q9Y603 1-341); details: protein: recombinant; tags: N-terminal GST; dsDNA, one strand shown
# T10 sequence: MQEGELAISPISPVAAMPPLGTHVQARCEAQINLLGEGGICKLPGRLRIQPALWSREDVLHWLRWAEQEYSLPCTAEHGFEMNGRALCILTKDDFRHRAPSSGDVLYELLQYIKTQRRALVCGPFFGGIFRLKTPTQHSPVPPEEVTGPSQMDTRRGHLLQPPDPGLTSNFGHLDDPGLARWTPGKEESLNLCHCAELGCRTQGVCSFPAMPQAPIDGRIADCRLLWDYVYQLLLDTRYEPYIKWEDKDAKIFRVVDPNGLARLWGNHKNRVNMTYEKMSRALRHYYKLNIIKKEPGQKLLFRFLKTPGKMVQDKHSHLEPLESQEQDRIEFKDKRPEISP
# How it was run: as §1
# ELF5 = target: T11, ELF5 (Homo sapiens, UniProt Q9UKW6-2 1-255); details: protein: recombinant; tags: N-terminal GST; dsDNA, one strand shown
# T11 sequence: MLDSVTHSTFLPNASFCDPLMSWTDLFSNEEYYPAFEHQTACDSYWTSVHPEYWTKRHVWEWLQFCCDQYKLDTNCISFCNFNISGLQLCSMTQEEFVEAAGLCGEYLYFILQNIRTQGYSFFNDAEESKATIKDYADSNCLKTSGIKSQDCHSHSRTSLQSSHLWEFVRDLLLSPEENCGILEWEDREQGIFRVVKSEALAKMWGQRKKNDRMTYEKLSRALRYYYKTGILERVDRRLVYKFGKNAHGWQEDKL
# How it was run: as §1
# ETV3 = target: T12, ETV3 (Homo sapiens, UniProt P41162-2 1-143); details: protein: recombinant; tags: N-terminal GST; dsDNA, one strand shown
# T12 sequence: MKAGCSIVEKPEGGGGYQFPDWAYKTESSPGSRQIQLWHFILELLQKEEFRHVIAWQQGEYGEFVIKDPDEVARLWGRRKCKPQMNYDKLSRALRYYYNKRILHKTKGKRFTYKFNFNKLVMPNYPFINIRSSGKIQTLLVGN
# How it was run: as §1
# ETV6 = ETV6 (Homo sapiens, UniProt P41212 1-452); details: protein: recombinant; tags: N-terminal GST; dsDNA, one strand shown
# Sequence of ETV6 (P41212 whole entry): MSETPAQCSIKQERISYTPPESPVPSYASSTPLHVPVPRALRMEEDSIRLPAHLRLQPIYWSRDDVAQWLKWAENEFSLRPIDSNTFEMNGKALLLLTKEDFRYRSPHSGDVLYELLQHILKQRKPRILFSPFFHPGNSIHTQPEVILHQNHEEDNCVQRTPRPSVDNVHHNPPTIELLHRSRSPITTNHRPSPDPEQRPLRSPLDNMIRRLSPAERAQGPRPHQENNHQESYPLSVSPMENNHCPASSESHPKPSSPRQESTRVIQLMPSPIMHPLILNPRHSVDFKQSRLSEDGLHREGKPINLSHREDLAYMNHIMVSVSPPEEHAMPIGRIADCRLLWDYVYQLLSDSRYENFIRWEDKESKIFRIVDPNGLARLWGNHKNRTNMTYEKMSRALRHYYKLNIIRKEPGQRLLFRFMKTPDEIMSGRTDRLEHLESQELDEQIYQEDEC
# How it was run: as §1
sequence,measurement,setting,value
TATGCT,binding signal,FEV,"1.24 fold enrichment (6-mer frequency, TF over GST control)"
same,binding signal,ETV5,"1.39 fold enrichment (6-mer frequency, TF over GST control)"
same,binding signal,HSF1,"1.41 fold enrichment (6-mer frequency, TF over GST control)"
same,binding signal,SPIC,"1.6 fold enrichment (6-mer frequency, TF over GST control)"
same,binding signal,ELF4,"1.31 fold enrichment (6-mer frequency, TF over GST control)"
same,binding signal,ELK4,"1.4 fold enrichment (6-mer frequency, TF over GST control)"
same,binding signal,ETV2,"1.3 fold enrichment (6-mer frequency, TF over GST control)"
same,binding signal,ELF3,"1.37 fold enrichment (6-mer frequency, TF over GST control)"
same,binding signal,CRX,"1.51 fold enrichment (6-mer frequency, TF over GST control)"
same,binding signal,ETV1,"1.29 fold enrichment (6-mer frequency, TF over GST control)"
same,binding signal,ERF,"1.18 fold enrichment (6-mer frequency, TF over GST control)"
same,binding signal,ETV3L,"1.45 fold enrichment (6-mer frequency, TF over GST control)"
same,binding signal,ETS2,"1.29 fold enrichment (6-mer frequency, TF over GST control)"
same,binding signal,SPDEF,"1.36 fold enrichment (6-mer frequency, TF over GST control)"
same,binding signal,ETV7,"1.32 fold enrichment (6-mer frequency, TF over GST control)"
same,binding signal,ELF5,"1.29 fold enrichment (6-mer frequency, TF over GST control)"
same,binding signal,ETV3,"1.32 fold enrichment (6-mer frequency, TF over GST control)"
same,binding signal,ETV6,"1.24 fold enrichment (6-mer frequency, TF over GST control)"
